This excerpt belongs to a sample that is enriched for hits.
TbPYK inhibitor = inhibitors of Trypanosoma brucei pyruvate kinase | TbPYK enzyme, Kinase-Glo Plus ATP luminescence, 45 min | AID 624173 | actives 0.12% (n = 410,000) | Potency, µM (highest dose often 76.8 µM), most hits filed as inhibitors; note: nearly all actives have a fitted effect of over 50% in size
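Assay buffer: 50 mM TEA pH 7.2, 100 mM KCl, 10 mM MgCl2, 0.05% BSA, 0.01% Tween-20. Pyruvate kinase from T. brucei plus substrate met compound, then ADP (130 uM final). Luminescence was read post 45 min RT.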
LmPK inhibitor = LmPK (Leishmania mexicana) enzyme inhibition; Q27686; purified LmPK, Kinase-Glo ATP luminescence, 1 h; Potency, µM (series often up to 57.5 µM), actives largely listed as inhibitors; actives 0.37% (n = 290,000); AID 1721
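ATP generated from ADP (0.1 mM) and PEP (0.5 mM) by 0.1 nM LmPK over 1 h at room temperature (pH 7.2 imidazole buffer) was detected by coupled luciferase luminescence. Values were normalized to uninhibited and no-enzyme wells.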
Giardia FBPA inh = Giardia lamblia aldolase inhibition; Potency, µM (series often up to 59.6 µM), hits mostly inhibitors; actives 0.71% (n = 290,000); purified Giardia FBPA; A8B2U2; note: nearly all actives have a fitted effect of over 55% in size
Target sequence (A8B2U2 whole entry, looked up): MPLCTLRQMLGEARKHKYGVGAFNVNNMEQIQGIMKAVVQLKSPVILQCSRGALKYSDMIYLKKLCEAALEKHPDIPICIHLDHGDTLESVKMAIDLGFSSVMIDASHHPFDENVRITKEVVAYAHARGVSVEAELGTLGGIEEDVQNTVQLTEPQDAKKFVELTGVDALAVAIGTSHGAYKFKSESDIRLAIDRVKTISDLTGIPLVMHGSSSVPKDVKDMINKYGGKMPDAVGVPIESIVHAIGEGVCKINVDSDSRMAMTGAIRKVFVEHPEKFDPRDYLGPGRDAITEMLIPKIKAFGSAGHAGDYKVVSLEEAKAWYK
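Giardia FBPA (40 nM reagent) was preincubated 10 min at RT with compound (up to 57.5 uM final), then substrate plus GAPDH/TPI/NAD/arsenate coupling system with diaphorase/resazurin was added; resorufin fluorescence (525/598 nm) was read after 20 min.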
Sm TGR block = inhibitors of Schistosoma mansoni thioredoxin glutathione reductase. Q962Y6. Potency, µM (titrated, usually from 114 µM), actives largely listed as inhibitors. actives 3% (n = 360,000). purified TGR, DTNB reduction, TNB absorbance 405 nm. AID 485364; note: nearly all actives have a fitted effect of over 60% in size
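Kinetic colorimetric format: TGR-catalysed, NADPH-driven DTNB reduction monitored via TNB absorbance. Enzyme dispensed at 20 nM; compound exposure 15 min at room temperature before reaction start.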
Shiga inhibitor = blocks Shiga toxin action in Vero cells. Vero cells, Shiga toxin protein synthesis inhibition reporter. actives 9.2% (n = 290,000). AID 2315. inhibition, % at 38.7 µM; in the data active = inhibition mostly above about 28%, no sharp cut-off; inactive = mostly below about 43%
Cycloheximide cs = counter-screen hit for Shiga toxin inhibitors, cycloheximide | cell reporter, cycloheximide protein synthesis inhibition counterscreen | actives 12% (n = 300,000) | max response, %; in the data active = max response mostly above about 13%, no sharp cut-off; inactive = mostly below about 14%; note: read at 38.3 µM for the half of the compounds with a filed dose
A number is an active result; n = inactive; u = inconclusive; x = not tested or not shown; [ ] = another dose, or the depositor's remark. Unless noted, calls come from the whole dose curve; as a rule, active = well fitted curve in the direction sought with a large enough effect; inconclusive = small, poorly fitted or top-dose-only effect, or another doubt; inactive = no such curve, though single readings can be large; an effect the other way counts as inactive or inconclusive.

SMILES	TbPYK inhibitor	LmPK inhibitor	Giardia FBPA inh	Sm TGR block	Shiga inhibitor	Cycloheximide cs
CC(C)Oc1ccc(CNC(=O)c2ccc3c(c2)N(Cc2ccc(F)cc2)CCS3)cc1	n	x	x	n	x	x
CN(C)c1ccc(-c2n[nH]c(=S)n2-c2ccccc2)cc1	u	n	n	n	n	n
CCn1cc(/C=N\NC(=O)c2ccc(Cl)cc2)cn1	n	n	n	n	n	n
Cn1c(CN2CCCCC2)nc2cc(NC(=O)c3cccs3)ccc21	n	n	n	n	43	28
O=C(Nc1ccncc1)Nc1cccc(Cl)c1	n	n	n	n	n	16
O=C(Cn1ncc2c3ccccc3n(Cc3cccc(Cl)c3)c2c1=O)NCCC1=CCCCC1	n	x	x	n	x	x
O=C(Nc1nnc(-c2ccc3c(c2)OCCO3)o1)C1CCCCC1	n	n[11.5 µM]	n	n	130.7	43.5
O=C(Nc1onc2c1CCCC2)c1ccc(Cl)cc1	n	x	x	n	x	x
CCc1c(C)c2ccc(O)c(CN3CCN(c4ccc(OC)cc4)CC3)c2oc1=O	n	x	x	n	x	x
COc1cc(C#N)ccc1OCC(=O)NCc1cccs1	n	n	n	n	n	15
O=C(CN(Cc1ccccc1)C(=O)CCC(=O)Nc1nccs1)NCC1CCCO1 (stereo not drawn)	n	n	x	n	n	n
COc1cc(N=Nc2ccc3ccccc3c2)ccc1O	n	n	n	n	x	46.8
Cc1ccc(-c2nnc(Nc3ccc(O)cc3)c3ccccc23)cc1S(=O)(=O)N1CCN(C)CC1	n	x	x	u	x	x
CC(=O)N1CC(C)Sc2ccc(S(=O)(=O)NC(C)c3ccccc3)cc21 (stereo not drawn)	n	n	x	n	n	n
Cc1cc2c(NCCc3ccccc3)ncnc2s1	n	n	u	n	64.7	24.8
Cn1cc(Br)c(C(=O)Nc2sc3c(c2C(N)=O)CCCC3)n1	n	n	n	n	65.6	35.5
CCOC(=O)c1c(-c2ccccc2)oc2ccc(NS(=O)(=O)c3ccc(C)cc3C)cc12	n	x	x	n	x	x
COc1ccc(C(=O)c2cn(Cc3ccccc3F)c3ccc(F)cc3c2=O)cc1	n	x	x	n	x	x
COc1cc(/C=N/NC(=O)c2ccccc2O)ccc1OC(=O)CC1SC(=O)NC1=O (stereo not drawn)	n	n	n	n	58	30
Cc1cc2nc(-c3cccc(Br)c3)c(CC(C)(C)C)n2c(C)c1Br	n	x	x	x	x	x
CC(C)(C)c1ccc(C(=O)NC(=S)N2CCCC2)cc1	n	n	x	n	n	32.3
COc1cc(C)ccc1OCCCON1C(=O)CCC1=O	n	n	n	n	19.8	n
CO[C@@H]1COC(=O)C/C=C\[C@H](C)COC(=O)[C@H](Cc2ccccc2)NC(=O)C/C=C\[C@H]1C	x	x	n[12.9 µM]	x	x	x
O=C(CCN1C(=O)C2C3C=CC(C3)C2C1=O)NCCc1ccccc1 (stereo not drawn)	n	n	n	n	n	9.7
COC(=O)C1=C(C(=O)OC)[C@@H]2N(C)c3ccccc3[C@@]23C[C@@H](C(=O)OC)N(S(=O)(=O)c2ccc(C(F)(F)F)cc2)C3=N1	x	n[11.5 µM]	n[12.9 µM]	x	x	x
SMILES	TbPYK inhibitor	LmPK inhibitor	Giardia FBPA inh	Sm TGR block	Shiga inhibitor	Cycloheximide cs
Cc1ccccc1OCCNc1ccc(C(F)(F)F)cc1[N+](=O)[O-]	n	n	n	n	n	20
Cc1ccc(C(=O)Nc2nc(COc3ccccc3)cs2)s1	n	n	n	n	82.3	31.5
Clc1ccc(OCc2nn3c(-c4ccco4)nnc3s2)cc1	n	n	n	31.6µM	n	n
COc1ccc(-c2ccc(C(=O)NCC3CCOCC3)c3occc23)c(C)c1	n	x	x	x	x	x
COc1cc(N=Nc2ccccc2C(=O)O)ccc1O	n	n	u	n	n	n
COc1ccc(NC(=O)N2CC3(CCN(C(=O)c4ccncc4)CC3)C2)cc1	n	x	n	x	x	x
O=S(=O)(Nc1ccc2c(c1)OCCO2)c1cccc(F)c1	n	n	n	n	n	24.6
CCOc1ccc(C(=O)Nc2nnc(C3=COCCO3)o2)cc1	n	n	x	n	n	8.4
O=C(COC(=O)c1n[nH]c2ccccc12)Nc1ccccc1	n	n	n	n	57	39
CC(=O)C1CCCN(C(=O)c2ccc3nc(Cc4cccc(Cl)c4)oc3c2)C1 (stereo not drawn)	n	n	x	n	n	13
O=C(O)C1C2C=CC(C2)C1C(=O)NCCc1ccccc1 (stereo not drawn)	n	n	n	n	30.0	n
O=C(c1ccc2c(c1)OCO2)N1CCc2ccccc2C1	n	n	n	n	55	70
COc1cc(NC(=O)c2csc3c2CCCC3)ncn1	n	n	n	n	53	40
CCc1ccc(CNC(=O)c2sc3ncnc(N(C)C4CCCCC4)c3c2C)cc1	n	x	x	n	x	x
OC[C@@H](O)C(O[C@@H]1O[C@@H](CO)[C@H](O)[C@H](O)[C@H]1O)[C@H](O)[C@@H](O)CO (stereo partly drawn)	n	x	x	x	x	x
Cc1cccc(-c2nc(Cn3c(SCc4cc(C)ccc4C)nc4ccncc43)c(C)o2)c1	n	x	x	79µM	x	x
CC(=O)c1ccc(NC(=S)NCc2cccnc2)cc1	n	n	n	40µM	n	n
CCCCOc1ccc(C(=O)NCCc2cccs2)cc1	x	n	n	n	123	43
COc1ccc(NC(=O)C2CCN(c3cc(C)nc4c(-c5ccc(Cl)cc5)c(C)nn34)CC2)cc1	n	x	x	n	x	x
CC1CCCN(c2oc(-c3cccc4ccccc34)nc2C#N)C1 (stereo not drawn)	n	n	n	n	n	n
O=C(NC(=S)N1CCCC1)c1ccc(Cl)cc1	n	n	x	n	n	n
Cc1ccc(S(=O)(=O)NNC(=S)NCC2CCCO2)cc1 (stereo not drawn)	n	n	u	13µM	n	n
CC(C)(C)c1ccc(-c2nc(C#N)c(N3CCC(C(N)=O)CC3)o2)cc1	n	n	n	n	n	n
Cc1cc(C)cc(NC(=O)COC(=O)c2n[nH]c3ccccc23)c1	n	n	n	n	65	n
FC(F)(F)c1cnc(NNC(=S)Nc2cccnc2)c(Cl)c1	n	n	n	n	n	n
Cc1cccc(CCNC(=O)CCc2c(C)nc3c4c(C)cc(C)nc4nn3c2C)c1	n	x	x	n	x	x
O=C(CN1CCN(C(=O)C2CCCO2)CC1)Nc1ccc(F)cc1 (stereo not drawn)	n	n	n	n	n	n
Cc1ccc(C(=O)NC(=S)NCc2cccnc2)c(C)c1	n	n	n	45µM	n	n

From PubChem BioAssay
